# Assay results reported in PubChem BioAssay (NCI).
# About 83,000 compounds went through this panel and 20% of them were active in at least one assay; those are over-represented in the sample as a whole.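 Negative percent growth values reflect cell death: -40 means 40% of the cells present at the start died, and -100 means all died.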 Calls of active or inactive are those of the source. The calls were made as follows: active = growth percent below 10; inactive = the rest.
# System: NCI-H322M lung
# Assay: NCI-60 one-dose screen, 48 h (100 = growth as untreated, 0 = no growth, -100 = all killed)
# Details: 10 µM unless noted
row,Structure (SMILES),growth
1,COc1cccc(/C=C2\Oc3cc(OCCN4CCCC4)ccc3C2=O)c1,92.7% (inactive)
2,COc1ccc(-c2nc3ccc(-c4nc5ccc(N6CCN(c7ccncc7)CC6)cc5[nH]4)cc3[nH]2)cc1OC,81.2% (inactive)
3,Cc1ccc(C2=NN3C(C2)c2cc(Br)ccc2OC32CCN(Cc3ccccc3)CC2)o1 (centres undefined),92.7% (inactive)
4,COc1cc2c(cc1-c1c(C)noc1C)ncc1nc(-c3ccccn3)n([C@H](C)COC(F)F)c12,51.4% (inactive)
5,Cc1oc(-c2ccc(Cl)cc2Cl)cc1C(=O)Nc1nccs1,91.1% (inactive)
6,COc1ccc2c(c1)c(-c1nonc1-c1cn(C)c3ccccc13)cn2C,42.2% (inactive)
7,COC(=O)c1ccc(NC(=O)c2ccc(-c3cccc([N+](=O)[O-])c3)o2)cc1,94.3% (inactive)
8,COc1cccc(C2=NN3C(C2)c2cc(Br)cc(OC)c2OC32CCN(Cc3ccccc3)CC2)c1 (centres undefined),103% (inactive)
9,O=C1c2cc3c(cc2-c2c1c1cc(F)c(F)cc1c(=O)n2CCCn1ccnc1)OCO3,14.5% (inactive)
10,Cc1ccc2c(C(C[N+](=O)[O-])c3ccccc3F)c(-c3ccccc3)[nH]c2c1 (centres undefined),68.5% (inactive)
11,Cc1ccccc1COc1ccc(-c2onc(C)c2-c2ccc(Cl)cc2)cc1,97.6% (inactive)
12,COC[C@H](C)n1c(C2CCOCC2)nc2cnc3cc(-c4c(C)noc4C)c(OC)cc3c21,50.4% (inactive)
13,C#CCOc1ccc2ncnc(NCc3cccc(NC(=O)CCl)c3)c2c1,82.3% [8.25 µM] (inactive)
14,COc1cc(-c2nn(C)nc2-c2cc3ccccc3s2)cc(OC)c1OC,44.9% (inactive)
15,O=C1NC(=S)N[C@H]1CC(=O)n1cnc2ccccc21,105% (inactive)
16,O=S(=O)(Nc1ccc(I)cc1F)c1ccc(-c2cnc(C3CC3)o2)cc1,86.2% (inactive)
17,CC[C@@H](C(=O)[C@@H](C)[C@@H](O)[C@H](C)[C@@H]1O[C@@H]([C@@H](CC)C(=O)O)CC[C@@H]1C)[C@H]1OC2(C=C[C@@H](O)[C@]3(CC[C@@](C)([C@H]4CC[C@](O)(CC)[C@H](C)O4)O3)O2)[C@H](C)C[C@@H]1C (some centres undefined),24.2% (inactive)
18,CCOC(=O)c1csc(NC(=O)COc2cccc(/C=C3\CSc4ccccc4C3=O)c2)n1,97.1% (inactive)
19,CN1CCN(c2ccc3nc(-c4ccc(OCCCCN5CCN(CCCCN6C(=O)c7cccc8cccc(c78)C6=O)CC5)cc4)[nH]c3c2)CC1,90.5% (inactive)
20,Cc1ncc(C(=O)Nc2ccc(CN3CCN(C)CC3)c(C(F)(F)F)c2)cc1C#Cc1cnc2cccnn12,-1.83% (active)

row,Structure (SMILES),growth
1,Cc1nc2c3c(-c4ccccc4)c(-c4ccccc4)oc3ncn2n1,102% (inactive)
2,O=C(N/N=C/c1ccccc1O)c1ccccc1Nc1ccnc(C(F)(F)F)c1,13.1% (inactive)
3,COC(=O)[C@]12CCC(C)(C)C[C@H]1[C@H]1C(=O)C[C@@H]3[C@@]4(C)c5c([nH]c6ccccc6c5=O)C(C)(C)[C@@H]4CC[C@@]3(C)[C@]1(C)CC2,90.4% (inactive)
4,COc1ccc(-c2n[nH]nc2-c2csc3ccccc23)cc1OC,51.7% (inactive)
5,O=C1c2ccccc2C(=O)c2c(N=Nc3[nH]c(=S)[nH]c3O)cccc21,40.1% (inactive)
6,Cn1c(NCCc2ccc(O)c(O)c2)nc2c1c(=O)n(Cc1ccc(Br)cc1)c(=O)n2C,87.8% (inactive)
7,Cc1ccc(/C=C2\SC(=S)N(CC(=O)NCCCN3CCOCC3)C2=O)cc1,104% (inactive)
8,Cc1ccc(C2Oc3ccccc3C3CC(c4cccs4)=NN32)cc1 (centres undefined),91.5% (inactive)
9,C=CC(=O)Nc1cccc(-c2nc(SC)nc(NCCc3ccc(OC)c(OC)c3)c2C#N)c1,90.9% (inactive)
10,Cc1nc(/N=C(\N)NC(=O)Nc2cccc([N+](=O)[O-])c2)sc1C,93.7% (inactive)
11,COc1ccc(-n2nc(C)c3c(Nc4ccc(NC(=O)Nc5ccc(Cl)c(C(F)(F)F)c5)cc4)ncnc32)cc1,9.35% (active)
12,O=C(/C=C/c1cccc([N+](=O)[O-])c1)c1ccc(O)c(CN2CCN(c3cc4c(cc3F)c(=O)c(C(=O)O)cn4C3CC3)CC2)c1,61.4% (inactive)
13,CCC([N+](=O)[O-])S(=O)(=O)c1ccc(C)cc1 (centres undefined),112% (inactive)
14,Cc1cn2c(/C=C3/C(=O)Nc4c3ccc3ccccc43)c(C(F)(F)F)nc2s1,43.2% (inactive)
15,O=C1c2cc3c(cc2-c2c1c1ccc(F)cc1c(=O)n2C[C@H](O)[C@@H](O)[C@H](O)CO)OCO3,13% (inactive)
16,O=C(Nc1cccc2[nH]c(C(F)(F)F)nc12)c1ccc(-n2cnnn2)cc1,107% (inactive)
17,Fc1ccc(CNc2cccc3[nH]c(C(F)(F)F)nc23)cc1,104% (inactive)
18,O=C1c2cc3c(cc2-c2c1c1ccc(F)cc1c(=O)n2CCCNCCO)OCO3,-33.3% (active)
19,N#CN1CC[C@H](C(=O)Nc2cc3cc(C(N)=O)ccc3cn2)C1,13.6% (inactive)
